Source: PubChem
Most compounds without a hit are left out; they make up all but 12% or so of the library.
G9a inh: qHTS Assay for Inhibitors of Histone Lysine Methyltransferase G9a; Histone-lysine N-methyltransferase EHMT2 (Homo sapiens), Q96KQ7; G9a H3K9 monomethylation, AlphaScreen, 2 h; Potency, µM (highest dose often 102 µM), hits mostly inhibitors; hit rate 8.8% among 350,000; further: nearly all actives have a fitted effect of over 75% in size
Target sequence (Q96KQ7 913-1193 limits assumed): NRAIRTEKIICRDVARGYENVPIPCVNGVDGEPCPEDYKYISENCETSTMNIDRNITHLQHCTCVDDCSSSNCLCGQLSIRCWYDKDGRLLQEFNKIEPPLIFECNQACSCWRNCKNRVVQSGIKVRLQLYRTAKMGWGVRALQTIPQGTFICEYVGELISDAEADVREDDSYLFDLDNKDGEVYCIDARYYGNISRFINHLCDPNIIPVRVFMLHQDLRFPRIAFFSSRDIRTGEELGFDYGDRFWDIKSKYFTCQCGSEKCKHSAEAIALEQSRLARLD
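Enzyme 20 nM + cpd, 15 min RT; add b-H3K9 pep 500 nM / SAM 20 uM; 2 h RT; anti-H3K9me1 Ab 0.5 ug/mL + SA donor / anti-rabbit acceptor beads 20 ug/mL each, 10 min; AlphaScreen read.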
JMJD2A Tudor inh: qHTS Assay for Inhibitors of JMJD2A-Tudor Domain. Lysine-specific demethylase 4A (Homo sapiens), O75164. AlphaScreen JMJD2A-Tudor / H3K4me3 peptide binding. Potency, µM (doses to about 114 µM), most hits filed as inhibitors. hit rate 4.4% among 390,000. AID 504339, 2011; further: nearly all actives have a fitted effect of over 50% in size
BAZ2B block: qHTS Assay for Inhibitors of BAZ2B; Potency, µM (highest dose often 114 µM), hits mostly inhibitors; AID 504333, 2011; hit rate 4.4% among 360,000; AlphaScreen BAZ2B-H3K14Ac peptide displacement; Bromodomain adjacent to zinc finger domain protein 2B (Homo sapiens), Q9UIF8; further: nearly all actives have a fitted effect of over 60% in size
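Protein-peptide AlphaScreen: BAZ2B 50 nM, b-H3K14Ac 50 nM, 1x PBS pH 7.4 + 0.01% Tween-20. Preincubation 30 min RT; cpd 30 min RT (top 110 uM); beads 20 min RT, light-protected.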
Sfp inh: qHTS Assay for Inhibitors of Bacillus subtilis Sfp phosphopantetheinyl transferase (PPTase); Potency, µM, usual class: inhibitors; 4'-phosphopantetheinyl transferase ffp (Bacillus subtilis), Q9F4F7; AID 1490, 2009; Biochemical Sfp PPTase activity, qHTS; hit rate 3.5% among 310,000;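 further: the enzyme is Sfp with the accession as filed and its product quenches rhodamine fluorescence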
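Step 1, compound plus 15 nM Sfp-PPTase, 15 min, room temperature. Step 2, add rhodamine-CoA (5 uM) and BHQ-2-YbbR (12.5 uM). Step 3, read 525/598 nm fluorescence at 0 and 30 min.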
TDP1 inh: qHTS Assay for Inhibitors of Tyrosyl-DNA Phosphodiesterase (TDP1) | recombinant TDP1, AlphaScreen DNA substrate cleavage | Potency, µM (doses to about 130 µM), actives largely listed as inhibitors | hit rate 0.28% among 350,000 | AID 485290, 2010; further: nearly all actives have a fitted effect of over 40% in size
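E. coli-derived human Tdp1, 1 nM final. Cpd preinc 15 min RT; substrate 15 nM final, 5 min RT; AS bead mix 10 ug/ml final, 10 min RT. Signal loss = tyrosine-FITC cleavage. No-enzyme wells = max signal.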
HP1b binding inh: HTS for Inhibitors of HP1-beta Chromodomain Interactions with Methylated Histone Tails | Chromobox protein homolog 1 (Homo sapiens), P83916 | AlphaScreen HP1-beta / biotin-H3K9me3 peptide binding | Potency, µM (series often up to 114 µM), hits mostly inhibitors | hit rate 0.56% among 390,000; further: nearly all actives have a fitted effect of over 70% in size
Target sequence (P83916 whole entry, looked up): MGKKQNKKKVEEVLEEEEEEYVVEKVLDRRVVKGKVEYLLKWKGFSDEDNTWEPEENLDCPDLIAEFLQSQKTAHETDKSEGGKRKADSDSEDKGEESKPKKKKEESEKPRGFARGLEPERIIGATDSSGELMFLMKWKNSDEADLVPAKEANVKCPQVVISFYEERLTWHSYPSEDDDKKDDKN
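AlphaScreen: HP1-beta (50 nM) preformed 30 min with biotin-H3(1-18)K9me3 peptide (50 nM) in PBS pH 7.4, 0.01% Tween-20. Compound added for 30 min at RT, then streptavidin donor/nickel chelate acceptor beads (10 ug/mL) for 30 min.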
Each line names hits and unclear results; the compound was inactive in the other large screens; ! = not active in a repeat. The call rests on the fitted dose curve; in most records, active means well fitted curve in the direction sought with a large enough effect; inconclusive means small, poorly fitted or top-dose-only effect, or another doubt; inactive means no such curve, though single readings can be large; an effect the other way counts as inactive or inconclusive.

O=C1C=CN2CCCCC2CC1 (centres undefined)	JMJD2A Tudor inh inconclusive (no result: G9a inh, BAZ2B block, Sfp inh)
COc1cccc(Nc2nnc(SCC(=O)Nc3sccc3C(N)=O)s2)c1	BAZ2B block 79µM, Sfp inh inconclusive (no result: TDP1 inh)
O=C1C2=C(CCCC2)C(=O)N1c1cccc(OCCBr)c1	G9a inh 39.8µM
CCOc1ccccc1NS(=O)(=O)c1ccc2c(c1)oc(=O)n2C	none (no result: Sfp inh)
CCN1C(=O)/C(=C\c2ccncc2)SC1=Nc1ccc(C)c(C)c1	G9a inh inconclusive, JMJD2A Tudor inh 50µM, BAZ2B block 32µM, HP1b binding inh inconclusive
Cc1cc(C)nc(SCc2ccc(F)cc2)n1	none (no result: G9a inh)
C=CCSc1n[nH]c2nc3c(c(=O)n12)C1(CCCC1)Cc1ccccc1-3	G9a inh 50µM
Cc1ccc(S(=O)(=O)N(C)c2ccc(OC(=O)CN3C(=O)NC4(CCCC4)C3=O)cc2)cc1C	none (no result: Sfp inh, TDP1 inh)
CC(C)CN(C(=O)COC(=O)CSc1ccc([N+](=O)[O-])cc1)C1CCS(=O)(=O)C1 (centres undefined)	none (no result: Sfp inh)
C=CCNc1nc2ccccc2nc1NS(=O)(=O)c1ccc(Br)cc1	none (no result: TDP1 inh)
C=CCc1ccccc1OCC(O)CN1CCN(C(=O)OCC)CC1 (centres undefined)	none
COc1ccc(CN2CCNC(=O)C2CC(=O)NCC2CCOCC2)c(C)c1C (centres undefined)	none
O=C(O)c1ccccc1-c1ccc(/C=c2\sc3nc4cc(Br)cnc4n3c2=O)o1	G9a inh inconclusive, JMJD2A Tudor inh 3.16µM, BAZ2B block 39.8µM, Sfp inh 35.5µM, TDP1 inh 7.94µM, HP1b binding inh 6.31µM
Cc1cc(OCC(=O)NCCO)ccc1Cl	none
CCn1c(O)c(N=NC2=NC(=O)CS2)c2ccccc21	JMJD2A Tudor inh inconclusive, BAZ2B block 50µM
Cc1ccc(NC(=O)CCc2ccc(S(=O)(=O)N3CCOCC3)cc2)c(Cl)c1	none (no result: G9a inh, BAZ2B block, Sfp inh)
CCS(=O)(=O)N1CCN(Cc2c[nH]c3ccccc23)CC1	G9a inh 14µM, JMJD2A Tudor inh 1.1µM, BAZ2B block 56µM, TDP1 inh inconclusive, HP1b binding inh inconclusive
CCN(C(=O)CSc1nnc(C)n1-c1ccc(C)cc1)c1c(N)n(Cc2ccccc2)c(=O)[nH]c1=O	none (no result: G9a inh, BAZ2B block, Sfp inh, TDP1 inh)
Cc1noc(C)c1C(=O)Nc1ccc(N(C)C)cc1	G9a inh inconclusive
NS(=O)(=O)c1ccc(N=Nc2ccc(O)c3ncccc23)cc1	G9a inh 50µM, JMJD2A Tudor inh 20µM, BAZ2B block 3.5µM, HP1b binding inh inconclusive (no result: TDP1 inh)
C(=C\c1ccccc1)/CN1CCN(Cc2ccc3c(c2)OCO3)CC1	JMJD2A Tudor inh 1.3µM, BAZ2B block 50µM, HP1b binding inh inconclusive (no result: G9a inh, TDP1 inh)
CCNC(=O)c1ccc2nc(CCc3ccccc3)oc2c1	none (no result: Sfp inh)
FC(F)(F)c1cnc(NNC(=S)Nc2cccnc2)c(Cl)c1	G9a inh 22.4µM
COc1ccccc1-c1cc(-c2ccc(C)cc2)nc(SCc2nnc(-c3ccccc3)o2)c1C#N	G9a inh 11µM, Sfp inh inconclusive
CN1CCN(C(=O)c2ccc3c(=O)n(-c4ccc(F)cc4)c(=S)[nH]c3c2)CC1	G9a inh inconclusive, JMJD2A Tudor inh 10µM
O=c1[nH]cccc1-c1nc2cc(Cl)ccc2n1Cc1ccccc1	G9a inh 71µM (no result: TDP1 inh)
O=C(Nc1ccccc1C(F)(F)F)N1CCC2(CC1)Oc1ccccc1C(=O)N2Cc1ccccc1F	none (no result: Sfp inh)
CCCCN1C(=O)/C(=c2\sc3nc(=O)c(-c4ccccc4)nn3c2=O)c2ccccc21	G9a inh inconclusive, JMJD2A Tudor inh inconclusive, BAZ2B block inconclusive, Sfp inh 15.8µM, HP1b binding inh inconclusive
Cc1cc(C)nc(SCC(=O)Nc2ncc(C(F)(F)F)cc2Cl)n1	none
COc1cc(C)c(/C=C/C(C)=C/C=C/C(C)=C/C(=O)O)c(C)c1C	G9a inh inconclusive, JMJD2A Tudor inh 56µM (no result: BAZ2B block)
COc1cc(O)c(C(=O)O)c(O)c1	none (no result: G9a inh, JMJD2A Tudor inh, BAZ2B block, HP1b binding inh)
COc1ccccc1-n1c(CCn2nc(C)c(Br)c2C)n[nH]c1=S	G9a inh 1.12µM, JMJD2A Tudor inh 7.08µM, Sfp inh inconclusive
O=C(CN1C(=O)COc2ccc(S(=O)(=O)N3CCOCC3)cc21)N1CCN(c2ccccc2F)CC1	none (no result: Sfp inh)
Cc1ccc(NC(=O)c2c(NC(=O)c3ccc(F)cc3)sc3c2CCCC3)cc1C	G9a inh inconclusive (no result: Sfp inh)
O=[S+]([O-])(c1ccc2c(c1)OCCO2)N1CCN([S+](=O)([O-])c2c(F)cc(Br)cc2F)CC1	none (no result: G9a inh, BAZ2B block, Sfp inh, TDP1 inh, HP1b binding inh)
CC(Oc1ccc(F)cc1)C(=O)Nc1cc(C(F)(F)F)ccc1-n1cncn1 (centres undefined)	G9a inh 56µM (no result: Sfp inh)
O=C(Nc1ccccc1F)c1ccc(Cn2nc(N3CCN(c4ccccc4)CC3)ccc2=O)o1	G9a inh inconclusive, JMJD2A Tudor inh 50.1µM, BAZ2B block 31.6µM (no result: Sfp inh)
COc1ccc(CCNC(=O)c2cc(-c3ccco3)nc3ccccc23)cc1	JMJD2A Tudor inh 45µM, HP1b binding inh inconclusive (no result: G9a inh, BAZ2B block, Sfp inh, TDP1 inh)
O=c1nc2n(c3ccccc13)Cc1ccccc1-2	none (no result: JMJD2A Tudor inh, HP1b binding inh)
COC(=O)C1=C2SC(C)C(=O)N2C(N)=C(C#N)C1c1ccc(OC)c(OC)c1 (centres undefined)	G9a inh inconclusive, Sfp inh 35µM
O=C(NCCCn1ccnc1)/C(=C/c1ccccc1)NC(=O)c1ccccc1	JMJD2A Tudor inh 44.7µM, BAZ2B block inconclusive
O=C(Nc1nc(-c2cccs2)cs1)c1ccc(Cl)cc1	G9a inh 31.6µM
CCOC(=O)c1sc(N)c(C(=O)Nc2ccccc2OC)c1C	G9a inh 2.82µM, JMJD2A Tudor inh 56.2µM, BAZ2B block inconclusive, Sfp inh 14.1µM, HP1b binding inh 5.62µM
Cc1cccc(OCCCN2CCOCC2)c1C	JMJD2A Tudor inh 25µM, BAZ2B block inconclusive, HP1b binding inh inconclusive (no result: G9a inh)
O=C(O)Cc1nc2nc3c(c(=O)n2[nH]1)CCCC3	G9a inh inconclusive, JMJD2A Tudor inh 10µM
COc1ccc(-c2nnc(SCC(=O)NCCc3ccc(OC)c(OC)c3)nc2-c2ccc(OC)cc2)cc1	G9a inh 8.9µM, JMJD2A Tudor inh inconclusive, BAZ2B block inconclusive (no result: Sfp inh, TDP1 inh)
N[C@@H](CSS(=O)(=O)O)C(=O)O	Sfp inh 44.7µM, TDP1 inh 39.8µM! (no result: JMJD2A Tudor inh, BAZ2B block, HP1b binding inh)
CC(C)(C)C(=O)Nc1cc(NC(=O)C(C)(C)C)cc(C(=O)NNC(=O)c2ccncc2)c1	G9a inh inconclusive (no result: TDP1 inh)
COc1ccc(C2CC(=O)c3sc(NC(C)=O)nc3C2)cc1 (centres undefined)	G9a inh 40µM
